# Measurements: the supplement of paper PMC10338343
# ± gives the standard deviation.
# System: MILI (PIWIL2) piRISC loaded with piRNA #1 (26 nt)
# Assay: pre-steady-state target cleavage rate (min^-1); guide: piRNA #1 5'p-UGAGGUAGUAGGUUGUAUAGUAUCCA; MIWI and MILI are mouse PIWI proteins and EfPiwi is from a freshwater sponge; tags in brackets are library labels; higher = faster piRNA-guided slicing of the target
# Settings: auxiliary factor: 500 nM mouse GTSF1
# Method in brief: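 The method was Cleave-'n-Seq, in which uncleaved targets from a transcribed, DNA-blocked target RNA library were sequenced after exposure to active affinity-purified piRISC carrying one synthetic guide, with or without GTSF1 partner protein. Reactions contained 0.1 nM library, 1 nM piRISC and, where present, 500 nM GTSF1 in HEPES–potassium acetate buffer at 33 °C for 0–8 or 0–960 min. Reads were normalised to depth and to weakly complementary targets, three trials were pooled, and k3 was capped at 0.0001 min^-1. The pre-steady-state cleavage rate came from a burst-and-steady-state fit.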
row,Sequence,pre-steady-state target cleavage rate
1,GGAGACCUAUGUAUAGAACCUACUACCACA,0.0238 ± 0.0059
2,GGAGACCUAUGAUAUGUACCUACAAGCUCA,< 0.0001
3,GGAGACCUUACUAUACAAGCUAGUACCUCA,0.138 ± 0.02
4,GGAGACCUUAGUAUACAACCUUCUACCUCA,0.00489 ± 0.0033
5,GGAGACCUAUGUAUUCAACCUACUAGCUCA,0.0092 ± 0.0033
6,GGAGACCUAUGAAUACUAGCUACUACCUCA,0.00307 ± 0.002
7,GGAGACCUAUGAUAACAACCUACUUCCUCA,0.00353 ± 0.0025
8,GGAGACCUUACUAUACAAGCUUCUACCUCA,0.036 ± 0.0065
9,GGAGACCUAACUUUAGAACCUACUACCUCA,0.129 ± 0.023
10,GGAGUGGAUACAAUACAACCUAGUACCUCA,0.0718 ± 0.013
11,GGAGACCUAUGUGUACAACCUACUACCUCA,0.0178 ± 0.0035
12,GGAGACCUAUCUAUACAAGCUACUACCUCA,0.193 ± 0.017
13,GGAGACCUUAGUAUACAACCUACUACGUCA,0.0155 ± 0.0047
14,GGAGACCUAUGAAUACAACCUACUACCUA,0.00429 ± 0.0026
15,GGAGACCUUACUAAACAACCUACUACCACA,0.128 ± 0.017
16,GGAGACCUAUCUAUAUCAACCUACUACCUCA,0.00847 ± 0.0035
17,GGAGACCUAUGAAUACAACCUAAUACCUCA,0.00363 ± 0.0026
18,GGAGACCUUAAUAUACAACCUACUACCUCA,0.0318 ± 0.0064
19,GGAGACCUAUGAAUACAUCCUACUUCCUCA,0.00892 ± 0.0025
20,GGAGACCUAUGAUAUGUUGGUACUACCAGA [g4:g10:cont:t1A],< 0.0001

row,Sequence,pre-steady-state target cleavage rate
1,GGAGACCUUACAAUAGAACCUACUACCUCA,0.0823 ± 0.01
2,GGAGACGAUACUAUACAACGUACUACGUCA,0.00557 ± 0.0029
3,GGAGACCAUACUAUACAUGCUACUACCUCA,0.0704 ± 0.01
4,GGAGACCUUACUUUACAACCUACAACCUCA,0.0873 ± 0.013
5,GGAGACCUAUGAUUUCAAGCUACUACCUCA,0.00713 ± 0.0026
6,GGAGACGAUACAAUACAACCUACUAGCUCA,0.137 ± 0.023
7,GGAGACCUAACUAUACAACCUACGUACCUCA,0.0356 ± 0.015
8,GGAGACCUAUGAUAUGUACCUACUACCUGCA,< 0.0001
9,GGAGAGGAUACUAUAGUACCUACUACCUCA,0.159 ± 0.012
10,GGAGACCUAUGAAUACAAGCUACUACCUCA,0.0349 ± 0.0069
11,GGAGACCUAACAUAUACAACCUACUACCUCA,0.026 ± 0.012
12,GGAGACCUAUGAAUACAACCAUCUACCUCA,0.00333 ± 0.0021
13,GGAGACCUAUGUAUACAACCUACUAUCUCA,0.0416 ± 0.0058
14,GGAGUGGAUACUAUACAACCUGCUACCUCA,0.0658 ± 0.0067
15,GGAGACCAUACUAUACAACCUACAAGCUCA,0.0598 ± 0.015
16,GGAGACGAUACUAUACAACCUACUAGCUCA,0.11 ± 0.019
17,GGAGACCUAUCUAUACAACCUACUUACCUCA,0.121 ± 0.015
18,GGAGACCUAUGAUAUGAACGUACAACCUCA,< 0.0001
19,GGAGACCUAUCUAUAGAACCUACUACCUGA,0.00618 ± 0.0029
20,GGAGACGAUACUAUACAACCUACUAUCCUCA,0.193 ± 0.024
